High-throughput results as filed in PubChem.
Most compounds without a hit are left out; they make up all but 4.1% or so of the library.
hcDAF12 agonist: H. contortus DAF-12 activation, primary screen; HEK293 hcDAF-12 lit1-tk-luc reporter, luminescence; 0% DMSO, 100% Δ7-dafachronic acid; activation, % at 6.8 µM; 370,000 tested, 1.4% active; AID 652067;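 active = activation above the mean of all tested compounds plus 3 SD, cut at about 5.5% in these data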;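 note: 100% = response to 3 µM Δ7-dafachronic acid high control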
hgDAF12 agonist: hgDAF-12 agonism, primary luciferase screen | HEK293 GAL4-hgDAF12 UAS-luciferase reporter, agonist luminescence; normalized to butyrate control | activation, % at 6.8 µM | 370,000 tested, 1.8% active;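 active = activation above a cutoff set at the mean of all screened compounds plus 3 SD, cut at about 10% in these data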;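 note: 0% = DMSO wells and 100% = sodium butyrate wells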
ssDAF-12 act: activators of S. stercoralis DAF-12 nuclear receptor. AID 652126. HEK293 ssDAF-12/GRIP1 lit1-tk-luc reporter, luminescence; % of 3 µM dafachronic acid response. activation, % at 6.8 µM. 370,000 tested, 1% active;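 active = activation above the mean over all tested compounds plus 3 SD, cut at about 0.9% in these data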;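 note: 0% = DMSO-only wells and 100% = 3 µM delta7-dafachronic acid wells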
DAX1 inh-1: blocks DAX1 repression of SF-1 activated StAR promoter. HEK293T StAR-luciferase reporter, SF-1/DAX-1 repression relief. inhibition, % at 6.8 µM. 370,000 tested, 1.1% active. AID 652010;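 active = inhibition above the mean over all tested compounds plus 3 SD, cut at about 3.6% in these data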;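 note: 0% = DAX-1 cells with DMSO and 100% = cells lacking DAX-1 with DMSO; higher inhibition means more luminescence from relief of DAX-1 repression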
DAX1 inh-2: NR0B1 (DAX1) inhibition. P51843. inhibition, % at 6.75 µM. 340,000 tested, 0.99% active. HEK293 Gal4-DAX1 luciferase reporter, luminescence;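 active = inhibition above the mean over all tested compounds plus 3 SD, cut at about 4.2% in these data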;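 note: 0% = DAX1-transfected cells with DMSO and 100% = empty-vector control cells with DMSO; inhibition shows as a rise in luminescence from relieved DAX1 repression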
Target sequence (P51843 207-470 limits assumed): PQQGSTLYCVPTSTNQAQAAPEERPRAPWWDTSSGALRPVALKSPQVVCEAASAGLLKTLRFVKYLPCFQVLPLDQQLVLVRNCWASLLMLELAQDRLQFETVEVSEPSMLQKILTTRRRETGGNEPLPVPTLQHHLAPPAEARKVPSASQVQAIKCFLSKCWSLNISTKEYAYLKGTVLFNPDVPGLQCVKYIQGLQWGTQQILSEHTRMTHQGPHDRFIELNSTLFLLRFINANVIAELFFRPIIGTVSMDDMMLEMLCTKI
DAX1 inh confirm: NR0B1 (human) inhibition, confirmation. shares compounds with DAX1 inh-1. HEK293T StAR-promoter luciferase reporter, SF-1/DAX-1 repression. inhibition, % at 6.8 µM. 2,400 tested, 87% active;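 active = inhibition above the average of every tested compound plus 3 SD, cut at about 3.8% in these data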;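 note: 0% = DAX-1 cells with DMSO and 100% = no DAX-1 control cells with DMSO; active compounds raise luminescence by relieving repression of the StAR reporter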
Target sequence (P51843 whole entry, looked up): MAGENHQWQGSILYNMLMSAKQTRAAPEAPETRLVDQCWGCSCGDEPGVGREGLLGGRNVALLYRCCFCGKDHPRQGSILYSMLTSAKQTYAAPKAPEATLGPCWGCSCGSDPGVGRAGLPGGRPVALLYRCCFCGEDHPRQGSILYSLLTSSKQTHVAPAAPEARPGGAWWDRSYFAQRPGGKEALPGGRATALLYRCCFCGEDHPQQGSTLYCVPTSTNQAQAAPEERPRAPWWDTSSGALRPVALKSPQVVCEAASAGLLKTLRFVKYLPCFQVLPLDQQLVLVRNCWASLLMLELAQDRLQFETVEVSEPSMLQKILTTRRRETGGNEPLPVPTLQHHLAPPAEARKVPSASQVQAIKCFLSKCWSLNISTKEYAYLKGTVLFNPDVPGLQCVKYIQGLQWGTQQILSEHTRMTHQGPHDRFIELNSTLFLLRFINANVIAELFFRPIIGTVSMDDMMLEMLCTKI
SF1 AF2mut Luc: counter-screen for DAX1 inhibitors: nonselective inhibitors with SF-1 AF2 mutant; shares compounds with DAX1 inh-1; HEK293 StAR-luciferase, luminescence; inhibition, % at 6.8 µM; 2,400 tested, 78% active; AID 652136;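 active = inhibition above the mean of all tested compounds plus 3 SD, cut at about 3% in these data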;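 note: 0% = DAX-1 transfected cells with DMSO and 100% = cells without DAX-1 with DMSO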
LXRb hcDAF ctr: activates human LXR-beta, counter-screen for hcDAF-12 agonists; AID 743027; HEK293 Gal4-LXR tk-luc reporter, luminescence, 24 h; normalized: DMSO 0%, positive control 100%; activation, % at 6.8 µM; 3,400 tested, under 10 active; shares compounds with hcDAF12 agonist;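 active = mean percent activation of the reporter above a cutoff set as the average over tested compounds plus their standard deviation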
hcDAF12 ag: hcDAF-12 agonism, confirmation assay | 3,400 tested, 61% active | HEK293 hcDAF-12 lit1-tk-luc reporter, luminescence; % of Δ7-dafachronic acid response | AID 743032 | shares compounds with hcDAF12 agonist | activation, % at 6.8 µM;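 active = mean activation across triplicate tests above the threshold derived from the earlier primary screen, cut at about 5.5% in these data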;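 note: 0% = DMSO only wells and 100% = 3 µM Δ7-dafachronic acid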
hgDAF12 ag: hgDAF-12 agonism, confirmation assay; HEK293 GAL4-hgDAF12 luciferase reporter, agonist mode; percent of butyrate response; 3,300 tested, 80% active; shares compounds with hgDAF12 agonist; AID 743050; activation, % at 6.8 µM;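 active = mean activation over triplicate wells above the hit cutoff derived from the earlier primary screen, cut at about 11% in these data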;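 note: 0% = DMSO low control and 100% = 2 mM sodium butyrate high control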
LXRb DAF12 ctr: activates human LXR-beta, counter-screen for DAF-12 agonists; shares compounds with hgDAF12 agonist; HEK293 Gal4-LXR luciferase reporter, 24 h; activation, % at 6.8 µM; 3,300 tested, under 10 active;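 active = mean activation of the triplicate above a set limit carried over from the primary screen, none filed active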
The depositor's hits bear a star; nt = no result shown.

SMILES	hcDAF12 agonist	hgDAF12 agonist	ssDAF-12 act	DAX1 inh-1	DAX1 inh-2	DAX1 inh confirm	SF1 AF2mut Luc	hgDAF12 ag	LXRb DAF12 ctr	others
CCCOC(=O)Nc1ccc(N2CCCCC2)cc1	4.5	14.9*	0.8	5.3*	1.2	16.1*	5.8*	14.2*	0.9
COc1ccc(C(=O)Nn2c(SCc3cccc([N+](=O)[O-])c3)nc3ccccc3c2=O)cc1	0.7	0.0	-1.6	0.7	-1.2	nt	nt	nt	nt
Cc1cccc(NC(=O)c2cnc3ccccn3c2=O)c1	8.8*	22.4*	0.5	7.7*	0.9	10.6*	4.4*	16.6*	1.2	LXRb hcDAF ctr=1.6;hcDAF12 ag=6.1*
O=C(Nc1ccc(N2CCCC2)c(Cl)c1)c1ccccc1F	2.9	22.1*	0.5	5.1*	3.5	14.4*	4.8*	16.0*	0.9
COC(=O)[C@H]1C[C@]2(C(/C=C(\C)CCC=C(C)C)S(=O)(=O)c3ccccc3)c3ccccc3N[C@H]2N1 (stereo partly drawn)	-1.3	-1.2	-1.8	nt	nt	nt	nt	nt	nt
C/C(=N\NC(=O)c1ccccn1)c1ccc(C(=O)O)s1	4.5	21.9*	0.7	5.2*	nt	2.7	2.7	10.5*	0.2
CCN(CC)CCCNC(=O)c1cn(C(C)c2ccccc2)nn1 (stereo not drawn)	-1.6	5.3	-1.2	0.6	nt	nt	nt	nt	nt
Cc1sc(NC(=S)NC(=O)c2ccccc2)c(C#N)c1C	-0.2	3.4	-0.7	0.4	0.8	nt	nt	nt	nt
CCC(C)N(C(=O)CSc1nncn1C)C1CCS(=O)(=O)C1 (stereo not drawn)	-0.8	0.5	-1.0	0.3	0.1	nt	nt	nt	nt
COc1ccccc1CNc1nc2cc(-c3ccccc3C)sc2c(=O)n1C	-2.3	-1.3	-1.6	-0.8	nt	nt	nt	nt	nt
C/C(=N\NC(=O)c1sccc1C)c1ccncc1	9.1*	19.9*	1.1*	18.0*	2.1	4.9*	2.9*	13.6*	0.6	LXRb hcDAF ctr=0.9;hcDAF12 ag=1.6
O=C(Nc1ccc(-c2nc3cccnc3s2)cc1)c1ccco1	6.4*	19.3*	2.0*	8.9*	0.9	16.7*	8.4*	18.3*	1.2
Cc1nnc(NC(=O)C2=COCCO2)s1	0.9	2.3	-0.9	2.3	-0.3	nt	nt	nt	nt
O=C(CCS(=O)(=O)c1ccccc1)Nc1ccc(-c2nc3ccccc3s2)cc1	9.2*	17.9*	1.2*	6.1*	-1.7	13.4*	8.9*	14.9*	1.0	LXRb hcDAF ctr=1.7;hcDAF12 ag=5.7*
O=C(Nc1nc2ccccc2[nH]1)c1cc2ccccc2o1	13.6*	21.4*	0.8	8.0*	0.0	9.4*	7.6*	19.4*	1.0	LXRb hcDAF ctr=1.4;hcDAF12 ag=9.1*
O=C(CSC(=S)N1CCSCC1)c1ccccc1	3.5	18.2*	0.6	5.0*	0.6	11.5*	6.9*	18.6*	0.8
CCCC(=O)Nc1ccc(-c2nc3cc(C)c(C)cc3o2)cc1	5.4	13.3*	1.6*	5.5*	2.3	14.4*	8.7*	16.4*	0.9
Cc1cccc(C)c1-n1nnnc1C(c1ccnc2ccccc12)N1CCN(C(=O)OC(C)(C)C)CC1 (stereo not drawn)	-0.8	0.4	-0.1	1.1	nt	nt	nt	nt	nt
O=C(Cn1nnc(-c2ccc(N3CCOCC3)cc2)n1)c1cccc(F)c1	-1.6	-1.3	-1.3	-0.7	nt	nt	nt	nt	nt
CCOc1ccc2nc(NC(=O)Cn3c(C)csc3=O)sc2c1	0.2	1.2	-0.6	3.4	0.4	nt	nt	nt	nt
C[C@@H]1CN([C@H](C)CO)C(=O)c2cc(NC(=O)Nc3ccc(F)cc3)ccc2O[C@@H](C)CCCCO[C@H]1CN(C)S(=O)(=O)c1cccs1	-1.6	-1.0	-1.7	-1.1	1.5	nt	nt	nt	nt
O=C(Nc1ccc2c(c1)OCCO2)C1C(c2ccccc2)=Nc2ccccc2N1C(=O)c1cccnc1 (stereo not drawn)	10.7*	20.1*	0.2	13.0*	nt	20.0*	7.9*	12.2*	0.8	LXRb hcDAF ctr=2.0;hcDAF12 ag=7.1*
CC(C)(C)c1ccc(/C=C/C(=O)N2CCOCC2)cc1	3.9	10.1	0.0	2.4	1.1	nt	nt	nt	nt
O=C(C1CCC1)N1CCc2cc(S(=O)(=O)N3CCCC3)ccc21	-0.4	-3.7	-1.7	-0.8	nt	nt	nt	nt	nt
Cc1nc(Nc2ccccc2)sc1-c1ccccc1	9.8*	21.2*	1.1*	6.7*	3.2	20.9*	9.8*	20.7*	1.1	LXRb hcDAF ctr=1.9;hcDAF12 ag=8.3*
SMILES	hcDAF12 agonist	hgDAF12 agonist	ssDAF-12 act	DAX1 inh-1	DAX1 inh-2	DAX1 inh confirm	SF1 AF2mut Luc	hgDAF12 ag	LXRb DAF12 ctr	others
O=C(O)COCc1nc2ccccc2s1	-0.2	0.5	-1.2	0.5	1.8	nt	nt	nt	nt
Fc1ccccc1CSc1ncnc2c1ncn2C1CCCCO1 (stereo not drawn)	5.0	14.4*	0.2	6.1*	0.7	8.6*	5.0*	12.7*	0.8
O=C(c1ccc(CS(=O)(=O)c2ccc(Br)cc2)o1)N1CCCC1	-1.1	0.4	-1.6	1.7	0.9	nt	nt	nt	nt
CCOC(=O)C1CCN(C(=O)C(C)(C)NC(=O)Nc2ccc(C(F)(F)F)cc2Cl)CC1	-0.6	-1.4	-1.6	nt	nt	nt	nt	nt	nt
Cc1cc(N/N=C/c2ccccc2Br)nc2ccccc12	0.6	2.7	-1.2	0.3	0.0	nt	nt	nt	nt
Clc1ccc(OCCSc2ncccn2)c(Br)c1	6.4*	20.7*	1.8*	5.5*	4.4*	15.5*	8.1*	22.4*	0.8
CCOc1ccc(NC(=O)c2csc3c2CCCC3)cc1	5.6*	18.1*	0.0	7.1*	0.7	11.8*	7.7*	16.4*	0.7
COc1ccccc1OCC(=O)Nc1ncc(C)s1	4.7	17.4*	0.3	10.4*	1.3	8.5*	6.7*	14.9*	0.9
COc1ccc2cc3cc(C(=O)NC4CC4)sc3nc2c1	18.2*	24.0*	0.3	15.2*	-2.0	14.2*	4.2*	16.5*	0.9	LXRb hcDAF ctr=1.9;hcDAF12 ag=8.7*
Cc1ccc(C(=O)Nc2nccs2)s1	3.5	8.1	0.1	1.4	2.7	nt	nt	nt	nt
COc1cccc(/C=C/C(=O)Nc2ccc3c(c2)OCCO3)c1OC	7.7*	18.5*	0.6	10.1*	-1.9	10.7*	5.3*	16.6*	1.1	LXRb hcDAF ctr=1.7;hcDAF12 ag=5.9*
